ATXN viability = Viability Counterscreen for Primary qHTS for Inhibitors of ATXN expression; AID 651635, 2014; S2 cells (HEK-293 line with an ATXN2-luciferase reporter) viability, CellTiter-Fluor protease fluorescence, 24 h; 0.49% of 400,000 active; Potency, µM (titrated, usually from 56.7 µM), hits mostly cytotoxic; also: nearly all actives have a fitted effect of over 40% in size
HT1080 IDH1KD tx = qHTS for induction of synthetic lethality in tumor cells producing 2HG: qHTS for the HT-1080-IDH1KD cell line. Potency, µM (titrated, usually from 46.1 µM), inactives show top-dose activity, negative = toxicity, most hits filed as cytotoxic. HT-1080 IDH1 knockdown viability, ATP luminescence, 48 h. 2% of 360,000 active;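 also: 0% = DMSO wells and -100% = cell-free medium wells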
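In this qHTS, HT-1080 cells depleted of IDH1 are exposed for 48 h at 37 °C to compound titrations. Toxicity is scored from CellTiter-Glo luminescence, with DMSO as full viability and medium alone as none.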
KB-V1 MDR tox = qHTS assay for MDR1-selective chemotherapeutics: Primary screen using the drug-selected MDR subline cells KB-V1; 3.4% of 400,000 active; AID 1347076, 2019; KB-V1 MDR cells viability, CellTiter-Glo, 72 h; Potency, µM (highest dose often 46.1 µM), actives largely listed as cytotoxic; also: % is scaled to controls: 0 for no effect and ±100 for the full control effect; nearly all actives have a fitted effect of over 60% in size
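Potencies derive from concentration-effect curves fitted to normalized luminescence (CellTiter-Glo) of KB-V1 cells treated for 72 h at 37 degrees C in phenol-red-free DMEM containing 10% FBS.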
ATXN2 expr inh = Primary qHTS for Inhibitors of ATXN expression. 0.72% of 360,000 active. Potency, µM (top dose mostly 57 µM), for the others: at the top dose activity change, negative = inhibition, usual class: inhibitors. AID 1745845, 2022. HEK-293 ATXN2-luciferase reporter, luminescence, 24 h; also: % is scaled to controls: 0 for no effect and ±100 for the full control effect; nearly all actives have a fitted effect of over 55% in size
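qHTS (up to 57 uM final) was run with 24 h compound exposure of reporter cells at 37 °C. Each well was multiplexed: SteadyGlo luminescence measured ATXN2-luciferase expression after a fluorogenic Gly-Phe-AFC viability readout (25 uM final).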
HT1080NT lethal = qHTS for induction of synthetic lethality in tumor cells producing 2HG: qHTS for the HT-1080-NT fibrosarcoma cell line; HT-1080-NT fibrosarcoma viability, CellTiter-Glo ATP luminescence, 48 h; Potency, µM (doses to about 46.1 µM), for the others: at the top dose activity, negative = less viability, most hits filed as cytotoxic; 1.6% of 360,000 active;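 also: NT is the 2HG producing partner of a matched IDH1 knockdown line; 0% = DMSO-treated cells and -100% = media-only wells without cells; nearly all actives have a fitted effect of over 55% in size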
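Viability of the 2HG-overproducing fibrosarcoma line after 48 hours of compound exposure at 37 degrees C was determined by luminescence with CellTiter-Glo, and concentration-effect curves were then fitted and categorized.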
KB-3-1 cytotox = qHTS assay for MDR1-selective chemotherapeutics: Primary screen using the parental adenocarcinoma cell KB-3-1. AID 1347075, 2019. Potency, µM (titrated, usually from 46.1 µM), usual class: cytotoxic. KB-3-1 viability, CellTiter-Glo ATP luminescence, 72 h. 1.4% of 400,000 active; also: % is scaled to controls: 0 for no effect and ±100 for the full control effect; nearly all actives have a fitted effect of over 60% in size
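Cells are dispensed, compounds pinned in, plates held at 37 °C for 72 h, then CellTiter-Glo is added and luminescence read after 10 minutes. Cell line: parental KB-3-1 in phenol-red-free DMEM, 10% FBS.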
* hit, by the source's call; i = inactive; ? = inconclusive; . = not tested or not shown; ! = a repeat was not active; [ ] = remark or other dose. Shown are actives, neighbours in structure and some others; about 6.2% of the full set was active somewhere. Calls follow the shape of the dose curve; as a rule, active = well fitted curve in the direction sought with a large enough effect; inconclusive = small, poorly fitted or top-dose-only effect, or another doubt; inactive = no such curve, though single readings can be large; an effect the other way counts as inactive or inconclusive. Potency is read from the fitted curve at half-maximal effect.

SMILES	ATXN viability	HT1080 IDH1KD tx	KB-V1 MDR tox	ATXN2 expr inh	HT1080NT lethal	KB-3-1 cytotox
Cc1ccc(C(=O)NCCc2csc(-c3cccnc3)n2)cc1	?	12.6%	i	-1.1%	-3.6%	i
COc1cc(C2c3cc4c(cc3C(OC3OC5COC(c6cccs6)OC5C(O)C3O)C3COC(=O)C23)OCO4)cc(OC)c1O (centres undefined)	?	?	i	0.316µM*	?	4.11µM*
COCCNS(=O)(=O)c1cc(-c2nn(C)c(=O)c3ccccc23)ccc1C	?	-11.2%	?	0.4%	-19.7%	i
CN(C)c1ccc(/C=C/c2ccnc3cc(Cl)cc(Cl)c23)cc1	.	.	i	.	.	i
O=C(C[n+]1ccnc2ccccc21)c1ccc(Cl)cc1	.	.	i	.	.	i
COc1cccc(/C=C2/SC(=S)N(CCC(=O)N3CCOCC3)C2=O)c1	i	?	?	56.8%	-16.7%	16.4µM*
C=CC[C@@H](CC(=O)N(CCO)Cc1ccccc1)C(=O)N[C@H](COC(=O)[C@@H](CC=C)CC(=O)OC(C)(C)C)C(C)(C)C	28.2µM*	-17.5%	i	?	-3.7%	i
O=C1C(=Cc2ccc(F)cc2)CCc2ccccc21	i	-15.3%	i	36.3%	-22.7%	i
COc1cccc(/C=C2\SC(=S)N(CCCC(=O)N(CCO)c3ccccc3)C2=O)c1	?	?	?	22.4µM*	?	?
C=CC(C)(C)c1c(O)c(CC=C(C)C)c(O)c2c(=O)c3ccc(O)c(O)c3oc12	28.2µM*	14.6µM*	?	?	?	?
COc1ccc(C(=O)NCC(=O)OCC(=O)c2cccc3ccccc23)cc1	.	.	i	.	.	?
CNC(=O)C[C@H]1C(=O)N(c2ccccc2)C[C@@H]1Cc1ccccc1	i	7.8%	i	-10.1%	2.0%	i
NC(Cc1ccc(F)cc1)c1csc(Nc2cc(NCc3ccco3)ncn2)n1 (centres undefined)	?	16.4µM*	?	17.8µM*	18.4µM*	i
O=C(Cc1ccccc1F)Nc1cc(S(=O)(=O)N2CCOCC2)ccc1N1CCOCC1	i	-4.7%	i	8.2%	2.6%[9.24 µM]	i
CCOc1ccc(NC(=O)CC2C(=O)N(c3ccc(OC)cc3)C(=O)N2CCc2cccs2)cc1 (centres undefined)	i	-9.5%	18.4µM*	-1.0%	-6.1%	i
COc1ccccc1CNC(=O)Cn1c(=O)oc2cc(S(=O)(=O)NCc3ccccc3)ccc21	.	.	i	.	.	?
COc1ccccc1CNc1cc(CSc2ccc(Cl)cc2)nc(C)n1	i	?	14.6µM*	-16.1%	?	?
CN(C)/C=N/c1ncc(-c2ncc(C(F)(F)F)cc2Cl)cn1	i	11.7%	10.3µM*	-6.6%	14.6%	?
CCCCC[C@@H](C)N1C[C@@H](COCc2ccccc2)Oc2cc(N3CC[C@H](N(C)C)C3)ccc2S1(=O)=O	.	?	?	?	20.6µM*	?
COc1ccc(Oc2nc(C)cc(C)c2S(=O)(=O)c2ccc(C)cc2)cc1	i	-13.3%	20.6µM*	-9.5%	7.4%	i
Cc1c(C(=O)NCc2ccc(F)cc2)sc2ncnc(NCC3CCCO3)c12 (centres undefined)	i	.	.	.	.	.
O=C(Nc1ccc(Nc2ccccc2)cc1)c1ccccc1F	i	-19.4%	i	21.6%	-14.9%	i

Screening results as filed in PubChem.
